According to PubChem BioAssay AID1159580 (chemical genetic matrix, 2015):
Values joined by “and” are separate entries in the source; they are usually repeats but may differ in a detail not shown here. Equal values may be shown once. Screen size: about 5,500 compounds; about 2,000 (36%) were called active. Roughly 18% stayed inconclusive and do not appear here. No stated cut-off is given here; in the data, active means normalized growth mostly below about 0.91 (no sharp cut-off); inconclusive means no clear call, values can overlap the other calls; inactive means mostly above about 0.92. The list shows a part of the results.

Assay: chemical genetic growth profiling, strain panel (AID 1159580);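 further: tested at 20 µM; growth read once vehicle control cultures reached saturation at 30 °C; 1 = growth at the plate median or of vehicle wells; lower values mean less growth of the strain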
Details: S. cerevisiae deletion strains, growth OD

Measured: normalized growth

COc1cccc(OC)c1C(=O)N[C@@H]1C(=O)N2[C@@H]1SC(C)(C)[C@@H]2C(=O)O
inactive: locus YAL013W, strain DEP1, hits give low values 0.994 | locus YAL021C, strain ccr4, hits give low values 1.01 | locus YAL026C, strain drs2, hits give low values 1.01 | locus YAL030W, strain snc1, hits give low values 0.997 | locus YBL061C, strain skt5, hits give low values 0.998 | locus YBR009C, strain hhf1, hits give low values 0.997 | locus YBR021W, strain FUR4, hits give low values 1.01 | locus YBR023C, strain chs3, hits give low values 0.988 | locus YBR171W, strain sec66, hits give low values 0.987 | locus YBR229C, strain ROT2, hits give low values 1.01 | locus YBR231C, strain swc5, hits give low values 0.984 | locus YBR279W, strain paf1, hits give low values 1 | locus YCL011C, strain gbp2, hits give low values 1.01 | locus YCL016C, strain dcc1, hits give low values 1 | locus YCL029C, strain bik1, hits give low values 0.99 | locus YCL069W, strain vba3, hits give low values 1 | locus YCR088W, strain abp1, hits give low values 0.996 | locus YDL005C, strain med2, hits give low values 0.991 | locus YDL035C, strain GPR1, hits give low values 1 | locus YDL040C, strain nat1, hits give low values 0.995 | locus YDL074C, strain BRE1, hits give low values 1.03 | locus YDL101C, strain DUN1, hits give low values 1 | locus YDL134C, strain PPH21, hits give low values 1.01 | locus YDL185W, strain tfp1, hits give low values 0.967 | locus YDL192W, strain arf1, hits give low values 0.988 | locus YDR001C, strain nth1, hits give low values 1 | locus YDR069C, strain doa4, hits give low values 1.01 | locus YDR101C, strain arx1, hits give low values 0.997 | locus YDR137W, strain rgp1, hits give low values 1.03 | locus YDR150W, strain NUM1, hits give low values 0.983 | locus YDR159W, strain sac3, hits give low values 0.988 | locus YDR162C, strain NBP2, hits give low values 0.979 | locus YDR195W, strain ref2 0.979 | locus YDR297W, strain sur2, hits give low values 1 | locus YDR318W, strain mcm21, hits give low values 0.987 | locus YDR334W, strain swr1, hits give low values 0.995 | locus YDR335W, strain msn5, hits give low values 0.998 | locus YDR388W, hits give low values 1 | locus YDR392W, strain spt3, hits give low values 0.998 | locus YDR502C, strain sam2, hits give low values 0.995 | locus YEL003W, strain gim4, hits give low values 1 | locus YEL037C, strain rad23, hits give low values 0.997 | locus YEL061C, strain CIN8 (second series), hits give low values 0.996 | locus YEL061C, strain CIN8, hits give low values 0.986 | locus YER015W, strain faa2, hits give low values 1 | locus YER016W, strain bim1, hits give low values 0.997 | locus YER110C, hits give low values 0.991 | locus YER111C, strain swi4, hits give low values 0.995 | locus YER155C, strain BEM2 (second series), hits give low values 0.966 | locus YER155C, strain BEM2, hits give low values 1.01 | locus YER167W, strain BCK2, hits give low values 0.999 | locus YFR010W, strain ubp6, hits give low values 0.989 | locus YGL078C, strain dbp3, hits give low values 0.991 | locus YGL086W, strain mad1, hits give low values 0.994 | locus YGL167C, strain pmr1, hits give low values 0.99 | locus YGL173C, strain kem1, hits give low values 0.977 | locus YGL227W, strain vid30, hits give low values 0.992 | locus YGL240W, strain doc1, hits give low values 1 | locus YGL248W, strain PDE1, hits give low values 1.01 | locus YGL253W, strain hxk2, hits give low values 1.01 | locus YGR078C, strain PAC10, hits give low values 1 | locus YGR135W, strain pre9, hits give low values 1 | locus YGR229C, strain SMI1, hits give low values 1.02 | locus YGR252W, strain gcn5, hits give low values 1.05 | locus YHR013C, strain ard1, hits give low values 1.01 | locus YHR027C, strain rpn1, hits give low values 1 | locus YHR030C, strain SLT2, hits give low values 0.993 and 1.03 | locus YHR079C, strain IRE1 (second series), hits give low values 0.991 | locus YHR079C, strain IRE1, hits give low values 1.01 | locus YHR094C, strain hxt1, hits give low values 0.982 | locus YHR129C, strain ARP1, hits give low values 1 | locus YHR142W, strain chs7, hits give low values 0.98 | locus YHR200W, strain rpn10, hits give low values 0.98 | locus YIL066C, strain RNR3, hits give low values 1.01 | locus YIL073C, strain SPO22, hits give low values 0.991 | locus YIL125W, strain kgd1, hits give low values 0.988 | locus YIR030C, strain dcg1, hits give low values 0.992 | locus YJL092W, strain hpr5, hits give low values 0.987 | locus YJL095W, strain BCK1 (second series), hits give low values 0.998 | locus YJL095W, strain BCK1, hits give low values 1.01 and 1.02 | locus YJL115W, strain asf1, hits give low values 0.999 | locus YJL129C, strain trk1, hits give low values 0.98 | locus YJL134W, strain LCB3, hits give low values 0.998 | locus YJL154C, strain vps35, hits give low values 0.993 | locus YJL164C, strain tpk1, hits give low values 0.994 | locus YJL166W, strain qcr8, hits give low values 0.97 | locus YJL168C, strain set2, hits give low values 0.988 | locus YJL187C, strain SWE1 (second series), hits give low values 1.01 | locus YJR043C, strain POL32, hits give low values 0.993
